# KCNH2 WT inh: blocks the wildtype human KCNH2 potassium channel; activity change, % at 1.84 µM; U2OS, BacMam KCNH2, thallium flux FluxOr; stronger effect = lower value; 340,000 compounds, 0.37% hits; Q12809;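 active = maximum activity change below -70%; inconclusive = maximum activity change between -70% and -50%; inactive = maximum activity change above -50%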; note: % is set by controls: 0 for no effect and ±100 for the full control effect
#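 U2OS cells were transduced with wild-type KCNH2 virus (2.03 x 10^8 / mL) for 4 h at room temperature, then cultured overnight at 37 C. Thallium flux was read with FluxOr dye. Rate constants were normalized to DMSO controls.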
# VDR inh: vitamin D3 receptor (human) inhibition; P11473; VDR-SRC2-3 peptide fluorescence polarization, 2 h; Potency, µM, for inactives: max response, negative = inhibition, usual class: inhibitors; 400,000 compounds, 0.93% hits; AID 504847; note: potency is the fitted concentration of half-maximal effect; % is set by controls: 0 for no effect and ±100 for the full control effect
#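 Fluorescence polarization assay of small-molecule disruption of VDR binding to coregulator peptide SRC2-3. Compounds and controls pin-transferred, then read after 2 h incubation at ambient room temperature.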
# KCNH2 3.1 block: blocks the human KCNH2 3.1 channel isoform. U2OS KCNH2 3.1, thallium flux FluxOr; stronger effect = lower value. activity change, % (tested at about 1.8 µM). 340,000 compounds, 0.95% hits;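 active = maximum activity change below -70%; inconclusive = maximum activity change from -70% to -50%; inactive = maximum activity change above -50%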;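 note: thallium influx rate constant from kinetic fluorescence after stimulation buffer; % is set by controls: 0 for no effect and ±100 for the full control effect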
#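 We transduce U2OS cells with the mutant 3.1 virus, culture them overnight, load FluxOr with Red40 quencher for 45 min, then add stimulation buffer and read kinetically for 2 min to derive a normalized rate constant.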
# CBFb-RUNX1 inh: CBF-beta/RUNX1 interaction disruption; Potency, µM (highest dose often 59.8 µM), inactives show at the top dose activity, negative = inhibition, most hits filed as inhibitors; 230,000 tested, under 10 active; Q01196+Q13951; AlphaScreen CBFb-His/RUNX1-biotin binding, biochemical; note: % of control where 0% means no effect
# Target sequence (Q01196 whole entry, looked up): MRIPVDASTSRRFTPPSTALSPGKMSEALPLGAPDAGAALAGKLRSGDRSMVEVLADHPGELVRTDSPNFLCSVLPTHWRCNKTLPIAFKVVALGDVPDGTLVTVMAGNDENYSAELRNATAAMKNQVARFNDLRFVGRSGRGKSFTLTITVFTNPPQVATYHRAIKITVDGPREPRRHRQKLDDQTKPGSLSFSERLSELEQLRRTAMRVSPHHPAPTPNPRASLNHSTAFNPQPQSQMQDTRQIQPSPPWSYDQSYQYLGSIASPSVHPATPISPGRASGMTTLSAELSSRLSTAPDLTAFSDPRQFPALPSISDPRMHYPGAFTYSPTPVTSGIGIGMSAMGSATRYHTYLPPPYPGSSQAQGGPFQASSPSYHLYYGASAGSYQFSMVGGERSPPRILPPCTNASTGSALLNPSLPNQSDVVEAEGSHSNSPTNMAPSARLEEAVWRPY
# Target sequence (Q13951 whole entry, looked up): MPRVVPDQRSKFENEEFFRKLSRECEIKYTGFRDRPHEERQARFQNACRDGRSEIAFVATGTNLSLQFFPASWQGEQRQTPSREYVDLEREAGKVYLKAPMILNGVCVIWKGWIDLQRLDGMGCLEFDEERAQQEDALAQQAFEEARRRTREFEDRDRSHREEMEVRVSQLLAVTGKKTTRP
#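 Proteins preincubated together for 20 min at RT before compound addition; 15 min later, nickel and streptavidin beads were added and left 90 min prior to AlphaScreen measurement.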
# PLK1 PBD block: inhibitors of human PLK1 polo-box domain binding | 360,000 compounds, 2.8% hits | Potency, µM, for the others: max response, negative = inhibition, most hits filed as inhibitors | P53350 | Plk1 PBD binding of FITC phosphopeptide, fluorescence polarization | AID 720504; note: potency is the fitted concentration of half-maximal effect; series mostly up to about 57 µM; % is set by controls: 0 for no effect and ±100 for the full control effect; nearly all actives have a fitted effect of over 65% in size
# MBNL1-CUG inh: inhibitors of human MBNL1 binding to CUG repeat RNA | TR-FRET MBNL1-His/biotin-(CUG)12 binding, 665/545 ratio | AID 2675 | Q9NR56 | 280,000 compounds, 0.036% hits | Potency, µM (series often up to 57.5 µM), without a hit: at the highest dose activity change, negative = inhibition, most hits filed as inhibitors; active = well fitted inhibition curve with a large enough effect in the signal ratio, with a control signal flat, not every such curve was filed as active; inconclusive = small, poorly fitted or top-dose-only effect, or effect the other way, or a change in a side signal; inactive = no such curve, though single readings can be large or run the other way; the % refers to the signal ratio; note: potency is the fitted concentration of half-maximal effect; % is set by controls: 0 for no effect and ±100 for the full control effect
#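 Compounds (final 92 nM to 58 uM) are added to His-tagged MBNL1 and biotin-(CUG)12, then terbium anti-His antibody and streptavidin-XL665 (5 nM final). After 60 min at room temperature, the 665/545 nm ratio is read.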
# Starred values were filed as active, the others as inactive; u = inconclusive; x = not tested or not shown. Hits are enriched below; roughly 3.8% of the tested compounds scored in any of these assays. Unless noted, calls come from the whole dose curve; as a rule, active = well fitted curve in the direction sought with a large enough effect; inconclusive = small, poorly fitted or top-dose-only effect, or another doubt; inactive = no such curve, though single readings can be large; an effect the other way counts as inactive or inconclusive.
SMILES,KCNH2 WT inh,VDR inh,KCNH2 3.1 block,CBFb-RUNX1 inh,PLK1 PBD block,MBNL1-CUG inh
O=C(NCCCN1CCOCC1)c1ccccc1N1C(=O)[C@@H]2Cc3c([nH]c4ccccc34)C(c3cccc(Cl)c3)N2C1=O (some centres undefined),u,1%,-77*,x,6%,-3%
CSCCC(NC(=O)c1ccccc1)C(=O)OCC(=O)Nc1ccc(C)c(Cl)c1 (centres undefined),17,u,-12,-10%,21µM*,-6%
NC(=O)C1CCN(C(=O)c2cccc(S(=O)(=O)N3CCc4ccccc4C3)c2)CC1,21,-15%,17,2%,8%,2%
Cc1ccc(-n2nc(CO)c(C(=O)NCCC(C)C)n2)cc1C,x,-12%,x,x,x,x
O=C(CCC(=O)N/N=C/c1cc(Cl)cc(Cl)c1O)NCc1ccccc1,2,u,-6,4%,9.5µM*,13%
CCc1ccc(CN(C)C(=O)CC2C(=O)NCCN2Cc2ccoc2)cc1 (centres undefined),9,-5%,-85*,-4%,-19%,9%
CN(C)c1cccc(C(=O)N(C)C2CCCN(Cc3ccccc3F)C2)c1 (centres undefined),-71*,-6%,7,x,-3%,-1%
CCOC(=O)C1(Cc2cccc(F)c2)CCN(Cc2cn(CC)nc2C)CC1,2,13%,-1,0%,-8%,u
Cc1ccc(Cc2nc3ccccc3nc2SCC(=O)N2CCCCC2C)cc1 (centres undefined),x,1%,x,x,x,x
Cc1ccc(CCNC(=O)c2cc3sccc3n2Cc2ccc(F)cc2)cc1,x,-10%,x,x,x,x
Cc1ccccc1C(=O)OCc1nnc(-c2ccc(Cl)cc2)o1,-2,6%,-77*,24%,-3%,-11%
CC1CCN(CCCOc2ccc(OCc3ccccc3)cc2)CC1,16,-5%,-80*,4%,-10%,0%
Nc1cc(=O)nc(SCC(=O)Nc2ccc(F)cc2)n1-c1cccc(Cl)c1,x,8%,x,x,x,x
O=[N+]([O-])c1cc(C(F)(F)F)ccc1NCC1CCCO1 (centres undefined),6,79µM*,22,x,6µM*,19%
O=C(CSc1nc2c(c(=O)[nH]1)CCC2)Nc1ccccc1C(F)(F)F,x,9%,x,x,x,x
O=C(O)CSc1nnnn1C1CCCCC1,-20,71µM*,-11,0%,15µM*,-25%
CCOc1ccc(NS(=O)(=O)c2ccc3c(c2)N(C(C)=O)CCS3)cc1,-11,-18%,1,x,27µM*,-12%
Cc1cc2c(cc(C(=O)OCC(=O)NC3CCCCC3)n2C)o1,11,u,-8,x,27µM*,x
COc1ccccc1C(=O)NNC(=O)C(=O)Nc1ccc(C)c(Cl)c1,-20,-22%,-5,x,30µM*,4%
CSc1ncccc1C(=O)OCC(=O)c1ccc(Br)s1,x,-27%,23,18%,19µM*,22%
c1ccc(CNc2oc(-c3ccccc3)nc2-c2cccc3ccccc23)cc1,x,u,x,-8%,x,x
O=c1c(Br)ccc(Br)cc1Br,4,10µM*,x,x,0.53µM*,x
Cc1[nH]c(=O)[nH]c(=O)c1CSc1nnc([C@@H](NC(=O)OC(C)(C)C)C(C)C)o1,-2,6%,0,7%,-5%,-2%
O=c1[nH]n(-c2ccccn2)c(=O)c2ccccc12,-2,u,-10,1%,30µM*,13%
CCOC(=O)c1ccc(N2CSC3=C(C#N)C(c4ccc(OC)cc4OC)CC(=O)N3C2)cc1 (centres undefined),10,-16%,0,-7%,-11%,1%
SMILES,KCNH2 WT inh,VDR inh,KCNH2 3.1 block,CBFb-RUNX1 inh,PLK1 PBD block,MBNL1-CUG inh
O=C(CSc1ccccn1)N1CCN(c2ccc(Cl)cc2)CC1,7,-21%,-6,1%,24µM*,2%
OC(COc1ccccc1)CN1CCC(Cc2ccccc2)CC1 (centres undefined),0,10%,-115*,x,-5%,-4%
COC(=O)C1C(=O)NC(SC)=C(C#N)C1c1ccccc1 (centres undefined),-8,7%,-9,0%,-14%,-5%
C=CS(=O)(=O)c1ccc(Oc2ccc(S(=O)(=O)C=C)cc2)cc1,37,45µM*,7,-11%,24µM*,-12%
COc1ccc(N(Cc2cccs2)C(=O)c2ccc(OCC(C)C)cc2)cc1,x,5%,x,x,x,x
CN1CCN(C(=O)c2ccc(S(=O)(=O)c3ccc(Br)cc3)cc2)CC1,0,-6%,3,3%,-18%,-2%
O=C(NNC(=O)c1sccc1-n1cccc1)c1ccc(F)cc1,x,-14%,4,-4%,-17%,-7%
Cc1ccc(S(=O)(=O)N2CCC(C)CC2)c([N+](=O)[O-])c1,0,-7%,-44,7%,24µM*,-1%
COc1cc(OC)cc(-c2nnc(Nc3nc4c(F)cccc4s3)o2)c1,2,9%,12,5%,u,4%
O=C(O)c1ccc(CNc2ncnc3nc[nH]c23)cc1,x,-27%,x,x,x,x
Cc1cc(C)c(NC(=S)N(CCN2CCCCC2)Cc2ccco2)c(C)c1,-4,-11%,9,4%,21µM*,-8%
CC(C)C(C(=O)O)N1C(=O)/C(=C/C=C/c2ccco2)SC1=S (centres undefined),-16,-31%,-3,u,3µM*,u
CCn1c(SCC(=O)Nc2ccccc2-c2ccccc2)nnc1-c1ccoc1C,7,-19%,6,-3%,-15%,-3%
CC1=CC(=O)C(C(C)C)=C/C1=N\OC(=O)c1cccc2nc(C)oc12,8,-15%,-8,1%,-29%,38%
OC(COc1ccc(F)cc1Cl)CN1CCC(Cc2ccccc2)CC1 (centres undefined),u,-10%,-93*,x,-4%,27%
Cc1cc(C)n(CC(C)NC(=O)c2cc(COc3c(F)cccc3F)on2)n1 (centres undefined),3,u,4,3%,19µM*,-4%
O=c1oc2c3c4c(cc2s1)CCCN4CCC3,3,79µM*,0,u,27µM*,24%
CCC(C)(C)C(=O)Nc1cc([N+](=O)[O-])ccc1F,-250*,-7%,-176*,-6%,-10%,u
Cc1oc2ccc(O)c(CN3CCCC(C)C3)c2c1C(=O)Nc1ccccc1 (centres undefined),x,7%,x,x,x,x
COc1cc(NC(=O)c2cc([N+](=O)[O-])ccc2NC(=O)CNCc2ccccn2)cc(OC)c1,-2,3%,-11,x,-5%,u
Cc1sc(N/N=C/c2cc([N+](=O)[O-])ccc2O)nc1-c1ccccc1,x,u,-5,-4%,15µM*,-5%
O=C(O)c1ccccc1NC(=S)NC(=O)c1sc2ccccc2c1Cl,-8,u,4,5%,12µM*,27%

# Bioassay records (PubChem)
